# Measured values reported in PubChem BioAssay (NCATS).
# Several values for one entry are separate records, joined by “and”; a condition that tells them apart may be missing. Equal values may be shown once. A number with no mark means an inactive call. Records with an inconclusive call do not appear. Entries that show only a call come without a potency. Activity calls are given as the source filed them. Unless noted, calls follow the shape of the dose curve; as a rule, active = well fitted curve in the direction sought with a large enough effect; inconclusive = small, poorly fitted or top-dose-only effect, or another doubt; inactive = no such curve, though single readings can be large; an effect the other way counts as inactive or inconclusive.
# Assays:
# [1] = biological target: Cytochrome P450 2C9 (Homo sapiens) (UniProt P11712); experiment: qHTS Assay for Inhibitors and Substrates of Cytochrome P450 2C9 (AID 883); settings: recombinant CYP2C9, luciferin-H luminescence, 60 min; series mostly up to 11.4 µM; also: nearly all actives have a fitted effect of over 60% in size; also: potency is read from the fitted curve at half-maximal effect
# Sequence of Cytochrome P450 2C9 (Homo sapiens) (P11712 whole entry, looked up): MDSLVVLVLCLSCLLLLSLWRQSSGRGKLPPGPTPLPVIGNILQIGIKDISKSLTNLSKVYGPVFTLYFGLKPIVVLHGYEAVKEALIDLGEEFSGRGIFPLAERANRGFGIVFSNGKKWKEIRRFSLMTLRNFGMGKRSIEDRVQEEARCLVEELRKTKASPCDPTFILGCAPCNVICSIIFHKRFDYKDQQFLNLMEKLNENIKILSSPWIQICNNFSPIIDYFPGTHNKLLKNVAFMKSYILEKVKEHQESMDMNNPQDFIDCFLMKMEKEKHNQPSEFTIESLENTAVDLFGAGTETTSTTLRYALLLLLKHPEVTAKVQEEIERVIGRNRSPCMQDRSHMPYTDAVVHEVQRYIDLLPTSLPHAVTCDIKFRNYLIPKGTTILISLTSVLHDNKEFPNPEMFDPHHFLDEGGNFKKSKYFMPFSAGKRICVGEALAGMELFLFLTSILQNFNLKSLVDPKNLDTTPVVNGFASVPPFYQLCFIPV
# In short: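 Human CYP2C9 (10nM) hydroxylated Luciferin-H (100uM, at its KM) to luciferin in 25mM KPO4. Compound was preincubated 10 min at 37C, then NADPH regeneration started a 60 min reaction at 37C. Luminescence was read after detection reagent, normalized to 57uM sulphaphenazole.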
# [2] = biological target: Cytochrome P450 3A4 (Homo sapiens) (UniProt P08684); experiment: qHTS Assay for Activators of Cytochrome P450 3A4 (AID 885); settings: recombinant CYP3A4, Luciferin-PPXE luminescence, 60 min; series mostly up to 57.1 µM; also: nearly all actives have a fitted effect of over 65% in size
# Sequence of Cytochrome P450 3A4 (Homo sapiens) (P08684 whole entry, looked up): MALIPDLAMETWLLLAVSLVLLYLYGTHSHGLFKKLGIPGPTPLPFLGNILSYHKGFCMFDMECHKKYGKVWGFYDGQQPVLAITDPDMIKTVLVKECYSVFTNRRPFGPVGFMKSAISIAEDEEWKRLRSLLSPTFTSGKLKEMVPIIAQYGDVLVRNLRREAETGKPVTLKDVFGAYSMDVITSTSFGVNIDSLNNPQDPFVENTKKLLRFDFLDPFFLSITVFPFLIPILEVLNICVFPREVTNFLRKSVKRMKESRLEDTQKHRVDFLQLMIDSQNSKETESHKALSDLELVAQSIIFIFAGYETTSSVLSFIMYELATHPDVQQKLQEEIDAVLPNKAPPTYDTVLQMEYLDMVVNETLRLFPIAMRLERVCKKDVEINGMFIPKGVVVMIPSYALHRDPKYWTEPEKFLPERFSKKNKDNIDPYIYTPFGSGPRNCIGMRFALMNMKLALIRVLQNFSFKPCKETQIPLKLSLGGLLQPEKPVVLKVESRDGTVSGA
# In short: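 Human CYP3A4 (20 nM) with Luciferin-PPXE at 25 uM (its KM) in 200 mM KPO4; 10 min compound preincubation, then NADPH regeneration and 60 min reaction at RT. Luciferin read by luminescence; normalized to 57 uM ketoconazole full inhibition.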
# [3] = biological target: Cytochrome P450 2D6 (Homo sapiens) (UniProt P10635); experiment: qHTS Assay for Inhibitors and Substrates of Cytochrome P450 2D6 (AID 891); settings: recombinant CYP2D6, luciferin-ME EGE luminescence; series mostly up to 11.4 µM;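 also: luciferin methyl ether substrate demethylated by CYP2D6 with NADPH regeneration; nearly all actives have a fitted effect of over 60% in size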
# Sequence of Cytochrome P450 2D6 (Homo sapiens) (P10635 whole entry, looked up): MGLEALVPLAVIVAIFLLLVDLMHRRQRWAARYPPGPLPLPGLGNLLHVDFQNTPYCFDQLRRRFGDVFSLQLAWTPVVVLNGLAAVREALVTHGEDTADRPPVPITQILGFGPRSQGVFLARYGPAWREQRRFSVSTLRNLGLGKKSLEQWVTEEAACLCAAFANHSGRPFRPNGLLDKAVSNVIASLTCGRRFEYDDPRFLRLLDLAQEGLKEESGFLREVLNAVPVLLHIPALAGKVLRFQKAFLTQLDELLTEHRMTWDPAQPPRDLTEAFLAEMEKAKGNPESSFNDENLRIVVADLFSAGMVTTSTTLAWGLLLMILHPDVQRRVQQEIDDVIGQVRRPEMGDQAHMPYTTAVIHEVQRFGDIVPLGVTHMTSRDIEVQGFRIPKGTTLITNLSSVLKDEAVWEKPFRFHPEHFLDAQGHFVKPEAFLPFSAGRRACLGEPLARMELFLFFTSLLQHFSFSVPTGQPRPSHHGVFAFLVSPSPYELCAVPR
# In short: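 Human CYP2D6 (5 nM) with 30 uM Luciferin-ME EGE (at Km) in 100 mM KPO4, compound preincubated 10 min, then NADPH regeneration system for 60 min at room temperature. Luciferin read by luminescence; normalized to 1.43 uM quinidine.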
# [4] = biological target: Cytochrome P450 2C19 (Homo sapiens) (UniProt P33261); experiment: qHTS Assay for Inhibitors and Substrates of Cytochrome P450 2C19 (AID 899); settings: recombinant CYP2C19, luciferin-H EGE luminescence; series mostly up to 11.4 µM; also: nearly all actives have a fitted effect of over 60% in size; also: potency is read from the fitted curve at half-maximal effect
# Sequence of Cytochrome P450 2C19 (Homo sapiens) (P33261 whole entry, looked up): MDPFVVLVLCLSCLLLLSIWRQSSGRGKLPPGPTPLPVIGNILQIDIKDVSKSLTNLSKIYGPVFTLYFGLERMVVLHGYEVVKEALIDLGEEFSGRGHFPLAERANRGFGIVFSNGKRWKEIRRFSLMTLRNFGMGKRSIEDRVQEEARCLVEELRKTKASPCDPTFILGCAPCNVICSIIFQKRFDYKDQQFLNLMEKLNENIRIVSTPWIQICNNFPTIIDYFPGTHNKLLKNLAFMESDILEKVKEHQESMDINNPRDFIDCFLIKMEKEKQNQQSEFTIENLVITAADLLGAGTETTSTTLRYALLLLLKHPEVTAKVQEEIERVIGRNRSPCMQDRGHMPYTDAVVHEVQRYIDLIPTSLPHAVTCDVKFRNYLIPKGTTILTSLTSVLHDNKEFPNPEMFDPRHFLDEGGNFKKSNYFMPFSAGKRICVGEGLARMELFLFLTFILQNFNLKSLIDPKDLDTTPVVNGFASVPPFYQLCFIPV
# In short: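 Human CYP2C19 (5nM) with Luciferin-H EGE at 10uM (its KM) in 50mM KPO4 was preincubated with compound for 10 min at 37C. NADPH regeneration started a 60 min 37C reaction. Luciferin was read by luminescence, normalized to 57uM ketoconazole.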
# [5] = qHTS Assay for Identification of Small Molecule Agonists for Hypoxia Response Element Signaling Pathway (AID 914; active = well fitted activation curve with a large enough effect in the signal ratio, with a control signal flat, not every such curve was filed as active; the % refers to the signal ratio); settings: ME-180 (cervical carcinoma) HRE-bla reporter, beta-lactamase ratio, CoCl2, 17 h; stronger effect = higher value
# In short: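 Reporter activity (beta-lactamase, CCF4 460nm/530nm ratio) in HRE-bla ME-180 cells is recorded after 17 h compound exposure with EC50 CoCl2 at 37 degrees Celsius. AC50 values come from titration data.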
# [6] = biological target: Cytochrome P450 3A4 (Homo sapiens) (UniProt P08684); experiment: qHTS Assay for Inhibitors and Substrates of Cytochrome P450 3A4 (AID 884); settings: recombinant CYP3A4, Luciferin-PPXE luminescence; series mostly up to 57.1 µM; also: nearly all actives have a fitted effect of over 50% in size
# In short: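 20 nM human CYP3A4 with 25 uM Luciferin-PPXE (at KM) in 200 mM KPO4, preincubated 10 min with compound; NADPH regeneration started a 60 min RT reaction. Luciferin detected by luminescence, normalized to 57 uM ketoconazole as full inhibition.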
smiles,measurement,setting,value
COC(=O)C1=C(C)N(Cc2ccccc2)[C@]23O[C@](C(=O)OC)(C(=O)N2C1c1ccccc1)C(C(=O)OC)=C3C(=O)OC (stereo partly specified),Potency,[1],inactive
same,"activity change, positive = activation",[2],-58% [at 11.4 µM]
same,Potency,[3],inactive
same,Potency,[4],1580 nM (active)
CC(C)CCN1CCc2nc(-c3ccccc3)c3c(c2C1)COC(C)C3 (stereo unspecified),Potency,[1],inactive
same,"activity change, positive = activation",[2],-56% [at 11.4 µM]
same,Potency,[3],inactive
same,Potency,[4],inactive
CCCCCCC1=Cc2cc(OC)c(OC)cc2C(C(C(C)=O)C(=O)OC)O1 (stereo unspecified),Potency,[1],inactive
same,"activity change, positive = activation",[2],-57.6% [at 11.4 µM]
same,Potency,[3],inactive
same,Potency,[4],3160 nM (active)
O=C1CCCC=C1[C@H](CCc1ccccc1)OC(=O)c1ccc(Br)cc1,Potency,[1],3160 nM (active)
same,"activity change, positive = activation",[2],-49.6% [at 11.4 µM]
same,Potency,[4],1580 nM (active)
CCCCC#CC1C=CC(Oc2cc(OC)c(OC)c(OC)c2)C(CO)O1 (stereo unspecified),Potency,[1],inactive
same,"activity change, positive = activation",[2],-45% [at 11.4 µM]
same,Potency,[3],inactive
same,Potency,[4],inactive
C=C(C)C(O)/C=C/C=C/c1ccccc1 (stereo unspecified),Potency,[1],inactive
same,"activity change, positive = activation",[2],-32.8% [at 11.4 µM]
same,Potency,[3],inactive
same,Potency,[4],inactive
CCN1C(C)=C(C(=O)OC)C(c2ccccc2)N2C(=O)[C@](O)(C(=O)OC)C(c3ccccc3)C(C(C)=O)=C12 (stereo partly specified),Potency,[1],inactive
same,"activity change, positive = activation",[2],-59.7% [at 11.4 µM]
same,Potency,[3],inactive
same,Potency,[4],inactive
CCCCc1nc2c(c3c1CC(C)OC3)CN(CCOc1ccccc1)CC2 (stereo unspecified),Potency,[1],inactive
same,"activity change, positive = activation",[2],-59.6% [at 11.4 µM]
same,Potency,[4],inactive
COC(=O)NC(c1cccc(C)c1)C(C(C)=O)C(=O)OC (stereo unspecified),Potency,[1],inactive
same,"activity change, positive = activation",[2],-34.6% [at 11.4 µM]
same,Potency,[3],inactive
same,Potency,[4],inactive
C=CCOC(=O)C(C(C)=O)C(NC(=O)OC)c1ccc2ccccc2c1 (stereo unspecified),Potency,[1],inactive
same,"activity change, positive = activation",[2],-46.5% [at 11.4 µM]
same,Potency,[3],inactive
same,Potency,[4],126 nM (active)
CCCCCCC#CC1C=CC(Oc2ccc(C=O)cc2)C(CO)O1 (stereo unspecified),Potency,[1],inactive
same,"activity change, positive = activation",[2],-35.2% [at 11.4 µM]
same,Potency,[3],inactive
same,Potency,[4],3980 nM (active)
CC(=O)Nc1ccc(C2C(C)CCC3C(=O)N4C(CCC(C)[C@@H]4c4ccc(NC(C)=O)cc4)C(=O)N32)cc1 (stereo partly specified),Potency,[1],inactive
same,"activity change, positive = activation",[2],-34.4% [at 11.4 µM]
same,Potency,[3],inactive
same,Potency,[4],inactive
CC12C=C(/C=C/c3ccccc3)C(C)(C1)C(c1ccccc1)CC2=O (stereo unspecified),Potency,[1],inactive
same,"activity change, positive = activation",[2],-52.8% [at 11.4 µM]
same,Potency,[4],794 nM (active)
CCCCCCC1=Cc2cc(OC)c(OC)cc2C(C2(C(=O)OCC)CCCC2=O)O1 (stereo unspecified),Potency,[1],inactive
same,"activity change, positive = activation",[2],-36.1% [at 11.4 µM]
same,Potency,[3],inactive
same,Potency,[4],inactive
CCOC(=O)[C@]1(C(NC(=O)OC)c2ccccc2)CCCC1=O (stereo partly specified),Potency,[1],inactive
same,"activity change, positive = activation",[2],-34% [at 11.4 µM]
same,Potency,[3],inactive
same,Potency,[4],1260 nM (active)
COC(=O)C1=C(C)N(Cc2ccccc2)[C@]23O[C@](C(=O)OC)(C(=O)N2C1c1ccccc1)C1C(=O)N(c2ccccc2)C(=O)C13 (stereo partly specified),Potency,[1],inactive
same,"activity change, positive = activation",[2],-42.8% [at 11.4 µM] and -32.3% [at 11.4 µM]
same,Potency,[4],inactive
CC(C)CN1CCc2nc(-c3ccccc3)c3c(c2C1)COC(C)C3 (stereo unspecified),Potency,[1],inactive
same,"activity change, positive = activation",[2],-40.3% [at 11.4 µM]
same,Potency,[4],inactive
CC1Cc2c(-c3ccccc3)nc3c(c2CO1)CN(CCOc1ccccc1)CC3 (stereo unspecified),Potency,[1],inactive
same,"activity change, positive = activation",[2],-39% [at 11.4 µM]
same,Potency,[4],inactive
CO[C@H]1COC(=O)C/C=C\[C@@H](C)COC(=O)[C@H]2CCCN2C(=O)C/C=C\[C@H]1C,Potency,[1],inactive
same,activation,[5],11.3%
COc1ccc(B(O)O)cc1,Potency,[6],inactive
CCC1=C2CC[C@H]3C(=O)N(c4ccccc4)C(=O)[C@H]3[C@H]2[C@@]2(C)C(=O)N(Cc3ccccc3)C(=O)N2C1=O,Potency,[6],inactive
CN(C)/C=N/c1cc(=O)n(C)c(=O)n1Cc1ccccc1,Potency,[6],inactive
CCC1=C2CC[C@H]3C(=O)NC(=O)[C@H]3[C@H]2[C@@]2(C)C(=NCCOC)OC(=O)N2C1=O,Potency,[6],inactive
FC(F)(F)c1ccc(C2[C@H]3CN(CC4CCCCC4)[C@H](c4ccccc4)C34CC2(c2ccccc2)C4)cc1 (stereo partly specified),Potency,[6],inactive
FC(F)(F)c1cccc(-c2noc(-c3cc(-c4ccccc4)c(C(F)(F)F)s3)n2)c1,Potency,[6],inactive
Cc1cc(N)c2cc(OCCOc3ccc4nc(C)cc(N)c4c3)ccc2n1,"activity change, negative = inhibition",[6],-0.402% [at 11.4 µM]
COC(=O)c1ccc(C23CC4(C2)[C@H](CN(Cc2ccc(C(F)(F)F)cc2)[C@@H]4c2ccccc2)C3c2ccc(C(F)(F)F)cc2)cc1 (stereo partly specified),Potency,[6],inactive
